Sampled rows, rich in hits. Any-hit rate of the full collection: about 4%.
CSC inhib: cancer stem cell viability inhibitors, primary screen, luminescence | cancer stem cell-like cells viability | inhibition, % at 7.5 µM | hit rate 1.1% among 300,000 | AID 2717, 2010; in the data active means inhibition above about 75%; tested in HMLE shEcad cells
Mdm2 MdmX PPI: inhibitors of human Mdm2-MdmX association, primary screen, cell-based, luminescence, split luciferase, SaOS-2, uHTS. Protein Mdm4 (Homo sapiens) + E3 ubiquitin-protein ligase Mdm2 (Homo sapiens), …. hit rate 3% among 330,000. inhibition, % at 8 µM. SaOS-2 split-luciferase Mdm2/MdmX complementation;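 active means inhibition of at least 50% at 8 µM in the primary screen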
Target sequence (O15151 whole entry, looked up): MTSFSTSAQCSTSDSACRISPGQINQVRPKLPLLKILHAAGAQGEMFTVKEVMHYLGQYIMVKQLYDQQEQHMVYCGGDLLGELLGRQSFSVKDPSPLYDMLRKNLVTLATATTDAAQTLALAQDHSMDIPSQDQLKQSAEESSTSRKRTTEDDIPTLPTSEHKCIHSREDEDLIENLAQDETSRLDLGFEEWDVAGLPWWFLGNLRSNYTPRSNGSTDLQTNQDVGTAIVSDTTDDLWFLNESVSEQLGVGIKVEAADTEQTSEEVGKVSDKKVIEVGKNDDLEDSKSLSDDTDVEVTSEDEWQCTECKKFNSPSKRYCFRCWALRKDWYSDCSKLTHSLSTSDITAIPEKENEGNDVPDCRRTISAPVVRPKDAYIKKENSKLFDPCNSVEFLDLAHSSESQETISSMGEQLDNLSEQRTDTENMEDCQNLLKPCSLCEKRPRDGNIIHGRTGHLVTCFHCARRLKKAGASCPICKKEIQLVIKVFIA
Target sequence (Q00987 whole entry, looked up): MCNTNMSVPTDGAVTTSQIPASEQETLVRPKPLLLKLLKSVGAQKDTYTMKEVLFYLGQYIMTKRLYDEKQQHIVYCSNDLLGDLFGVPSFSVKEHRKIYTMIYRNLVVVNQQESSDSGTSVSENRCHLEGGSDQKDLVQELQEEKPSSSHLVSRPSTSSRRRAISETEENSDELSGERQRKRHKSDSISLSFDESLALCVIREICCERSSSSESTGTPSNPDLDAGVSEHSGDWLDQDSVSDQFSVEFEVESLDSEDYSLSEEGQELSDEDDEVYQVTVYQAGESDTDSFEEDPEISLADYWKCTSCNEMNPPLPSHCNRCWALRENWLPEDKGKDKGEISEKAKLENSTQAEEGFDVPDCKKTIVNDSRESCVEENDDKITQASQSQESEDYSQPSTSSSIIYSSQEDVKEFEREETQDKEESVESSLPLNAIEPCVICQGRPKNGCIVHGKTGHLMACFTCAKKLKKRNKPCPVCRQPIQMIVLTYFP
Shn3 3UTR inh: reduction of Shn3 3'UTR firefly luciferase signal, primary screen, Schnurri-3 inhibitor project, cell-based, Clone20 osteoblasts, set 2; Clone20 osteoblast Shn3 3'UTR firefly luciferase, 24 h; inhibition, % at 12.5 µM; hit rate 0.52% among 360,000; AID 588674, 2011;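 active means mean inhibition of at least 75% with every replicate also reaching 75%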
Beta apoptosis: inhibitors of cytokine-induced beta cell apoptosis, primary screen, luminescence; INS-1E cytokine-induced death, ATP luminescence, 48 h; percent of positive-control rescue, neutral wells zero; protection from apoptosis, % (concentration not given with the values); hit rate 0.8% among 300,000;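 active means Every replicate reaches about 75%, or at least half do and their mean reaches it too, limit read from the data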;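 further: higher means more ATP so stronger rescue from cytokine killing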
PAX8 inh HTS: inhibitors of PAX8-driven TPO luciferase reporter, primary screen, RMG-I cells, single concentration; inhibition, % at 12.6 µM; AID 652154, 2013; SteadyGlo, 24 h; hit rate 1.2% among 360,000;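 active means mean replicate inhibition at least 60% with every replicate also reaching 60%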;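 further: luciferase light reporting Pax8 driven TPO promoter activity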
Gli-Sufu block: Gli-Sufu pathway antagonists, primary screen, luciferase luminescence, Sufu-KO-LIGHT cells, uHTS; Sufu-KO-LIGHT fibroblasts, Gli luciferase reporter luminescence; inhibition, % at 5 µM; hit rate 0.74% among 340,000; AID 588413, 2011;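 active means inhibition above about 55%, limit read from the data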
Mdm2 MdmX conf: Mdm2-MdmX complex disruptors, retested hits, confirmation, luminescence, single concentration; shares compounds with Mdm2 MdmX PPI; Mdm2-MdmX binding, luminescent assay; inhibition, % at 8 µM; hit rate 55% among 10,000; AID 489028, 2010; in the data active means inhibition above about 40%
Full FLuc ctr: full-length luciferase signal inhibition, confirmation, counter-screen for Mdm2/MdmX interaction inhibitor project, cell-based, single concentration, SaOS-2 | inhibition, % at 8 µM | shares compounds with Mdm2 MdmX PPI | SaOS-2 full-length luciferase counterscreen, luminescence | hit rate 77% among 6,200 | AID 504607, 2011;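 active means mean inhibition at 8 µM reaching about 37%, which flags the compound as non-specific, limit read from the data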;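 further: p53-null SaOS-2 cells with luciferase driven by a doxycycline-inducible promoter; compound on cells about two nights before reading with doxycycline added after day one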
Each line names hits and unclear results; the compound was inactive in the other large screens (follow-up assays come after a bar, where shown).

CCCNC(=O)Nc1ccc2c(c1)C(=O)N(C)[C@@H]1CC[C@@H](CC(=O)NCCCN(C)C)O[C@@H]1CO2	none (no result: CSC inhib, Mdm2 MdmX PPI, Shn3 3UTR inh, Beta apoptosis, Gli-Sufu block)
O=[N+]([O-])c1cccc2c1ccc1ncccc12	Mdm2 MdmX PPI 56 | Mdm2 MdmX conf inactive
Cc1ccc(S(=O)(=O)N(C)C[C@H]2Oc3c(NC(=O)Nc4ccc5c(c4)OCO5)cccc3C(=O)N([C@H](C)CO)C[C@@H]2C)cc1	none (no result: CSC inhib, Mdm2 MdmX PPI, Shn3 3UTR inh, Beta apoptosis, Gli-Sufu block)
NC(=S)NN=C1c2cc(OCCN3CCOCC3)ccc2-c2ccc(OCCN3CCOCC3)cc21	Mdm2 MdmX PPI 60 | Mdm2 MdmX conf inactive
CCc1c(C)nc2ncnn2c1Nc1ccc(C)cc1	none
CN1CCN(C(=O)C[C@H]2CC[C@H]3[C@@H](COC[C@@H](O)CN3Cc3ccc(Oc4ccccc4)cc3)O2)CC1	none (no result: CSC inhib, Mdm2 MdmX PPI, Shn3 3UTR inh, Beta apoptosis, Gli-Sufu block)
CC(C)(C)c1ccc(C(=O)CC(=O)c2cc(Cl)ccc2O)cc1	none (no result: PAX8 inh HTS)
COC(=O)c1ccc(Sc2nnnn2-c2ccccc2)c([N+](=O)[O-])c1	Mdm2 MdmX PPI 68 | Mdm2 MdmX conf 49 | Full FLuc ctr inactive
O=C(/C=C/c1ccccc1)NC(NC(=S)Nc1cccc(Cl)c1)C(Cl)(Cl)Cl (stereo not given)	Mdm2 MdmX PPI 98.1 (no result: Beta apoptosis, PAX8 inh HTS) | Mdm2 MdmX conf 68.2 | Full FLuc ctr inactive
O=C(Nc1ccc(Cl)cc1)N1C[C@@H]2[C@H](c3ccccc31)[C@@H](CO)N2C(=O)C1CC1	none (no result: CSC inhib, Mdm2 MdmX PPI, Shn3 3UTR inh, Beta apoptosis, Gli-Sufu block)
O=S(=O)(Nc1nc2ccccc2nc1Nc1ccc(N2CCOCC2)cc1)c1cc(Cl)ccc1Cl	CSC inhib 86, Mdm2 MdmX PPI 68, Beta apoptosis 84 | Mdm2 MdmX conf inactive | Full FLuc ctr 73
CO[C@@H]1CC[C@@H]2CCOc3ccc(C#N)cc3C(=O)N(C)C[C@@H](C)C(=O)N(C)C[C@H]1O2	none (no result: CSC inhib, Mdm2 MdmX PPI, Shn3 3UTR inh, Beta apoptosis, Gli-Sufu block)
O=C(Nc1nc(-c2ccccc2)cs1)c1ccc2c(c1)S(=O)(=O)c1ccccc1C2=O	Mdm2 MdmX PPI 74 | Mdm2 MdmX conf inactive
CC[C@]12c3[nH]c4ccc(Cl)cc4c3CCN1C(=O)[C@@H](CC(=O)NC/C=C(\C)CCC=C(C)C)C[C@@H]2C(=O)N1CCN(C(=O)c2ccco2)CC1	Mdm2 MdmX PPI 66, PAX8 inh HTS 82 (no result: CSC inhib, Beta apoptosis) | Mdm2 MdmX conf inactive
O=C1c2ccc3c4c(ccc(c24)C(=O)N1c1cccc(O)c1)CC3	none
CO[C@@H]1CN(C)C(=O)c2cc(NC(=O)C3CCCC3)ccc2OC[C@H](C)NC[C@@H]1C	none (no result: CSC inhib, Mdm2 MdmX PPI, Shn3 3UTR inh, Beta apoptosis, Gli-Sufu block)
COc1ccc(NC(=O)C(=O)NNC(=O)COc2ccc(OC)cc2)cc1	none
C/C(=N\NC(=O)c1c(Br)cnn1C)c1ccc(NC(=O)c2ccc(F)cc2)cc1	Mdm2 MdmX PPI 67.1 | Mdm2 MdmX conf inactive
COc1cc(OC)c(C(=O)O/N=C(\N)c2ccccn2)cc1OC	none
CC(=O)c1ccc(NC(=O)CCCN2C(=O)/C(=C/C(C)=C/c3ccccc3)SC2=S)cc1	none
COc1ccc(/C=N/OC/C(O)=C(\C#N)c2nc3ccccc3[nH]2)cc1OC	Mdm2 MdmX PPI 72.9 | Mdm2 MdmX conf inactive
Cc1nc(SCc2nc3cc(Cl)c(F)cc3[nH]2)c2oc3ccccc3c2n1	Mdm2 MdmX PPI 92, PAX8 inh HTS 87 (no result: CSC inhib) | Mdm2 MdmX conf 42 | Full FLuc ctr inactive
COc1cc(-c2nnc(SCC(=O)N(Cc3ccccc3)C(C)(C)C)o2)cc(OC)c1OC	Mdm2 MdmX PPI 51 (no result: PAX8 inh HTS) | Mdm2 MdmX conf 42 | Full FLuc ctr 91
CC(C)NC(=O)Nc1ccc2c(c1)C(=O)N([C@@H](C)CO)C[C@@H](C)[C@@H](CN(C)CC1CC1)OCCCC[C@@H](C)O2	none (no result: CSC inhib, Mdm2 MdmX PPI, Shn3 3UTR inh, Beta apoptosis, Gli-Sufu block)
CC(C)NC(=O)N1[C@H](CO)[C@@H]2c3ccccc3N(C(=O)C3CCC3)C[C@@H]21	none (no result: CSC inhib, Mdm2 MdmX PPI, Shn3 3UTR inh, Beta apoptosis, Gli-Sufu block)
CO[C@H]1CC[C@H]2CCN(C)C(=O)[C@H](C)[C@H](OC)CN(C)C(=O)c3cc(C#N)ccc3OC[C@@H]1O2	none (no result: CSC inhib, Mdm2 MdmX PPI, Shn3 3UTR inh, Beta apoptosis, Gli-Sufu block)
COCCCNC(=O)C[C@H]1C[C@H](C(=O)N2CCOCC2)[C@@]2(C)c3[nH]c4cc(CCC(=O)N(C)C)ccc4c3CCN2C1=O	Mdm2 MdmX PPI 64 (no result: CSC inhib, Beta apoptosis) | Mdm2 MdmX conf inactive
